This is an account of results in PubChem BioAssay AID485317 (Broad Institute, 2010).

About 11,000 (3.8%) of roughly 290,000 compounds were called active. Shown is part of a subset that was picked to be rich in actives. Unmarked numbers belong to inactive results.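 The calls were made as follows: active = mean replicate inhibition above about 79%, with every replicate also reaching it (limit read from the data); inconclusive = only one of the two criteria met; inactive = mean below limit and not every replicate reaching it.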

Sequence of FAD-linked sulfhydryl oxidase ALR (Homo sapiens) (P55789 whole entry, looked up): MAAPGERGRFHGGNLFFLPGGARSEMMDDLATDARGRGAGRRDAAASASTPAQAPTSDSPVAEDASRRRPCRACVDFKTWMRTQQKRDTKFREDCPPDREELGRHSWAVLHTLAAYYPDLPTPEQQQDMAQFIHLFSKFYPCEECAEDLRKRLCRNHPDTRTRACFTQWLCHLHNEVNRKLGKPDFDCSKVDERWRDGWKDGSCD

The experiment has as its target FAD-linked sulfhydryl oxidase ALR (Homo sapiens) (UniProt P55789). As to the kind of experiment: inhibitors of human ALR sulfhydryl oxidase, primary screen, biochemical, H2O2 detection, HRP-luminol luminescence, single point (AID 485317). To be noted: purified ALR, DTT oxidation, hits give high values, concentration not given here.
As usually defined, the inhibition is the relative decrease from the control value, in per cent. For the molecule `Cc1cccc(NC(=O)c2ccc(S(=O)(=O)N(C)c3ccccc3)cc2)n1`, the inhibition was -13.4%. The result for `C=CCC[C@H](Cc1ccc(F)cc1)C(=O)OC[C@@H](NC(=O)[C@@H](CC=C)CC(=O)N[C@H](CO)Cc1ccccc1)C(C)(C)C` reads 2.91%; that for `CC(C)Cn1c(N)c(C(=O)COC(=O)C2CCCN2C(=O)c2cccs2)c(=O)n(C)c1=O` (stereo unspecified), -23.1%. Regarding `CCN(C(=O)COC(=O)C1CCN(S(=O)(=O)c2ccc(C)c(C)c2)CC1)C1CCS(=O)(=O)C1` (stereo unspecified), the inhibition is -10.6%. With `Cn1nnnc1SCC(=O)Nc1sccc1C(N)=O` the figure was 23.5%; with `Cc1ccc(C(=O)Nc2ccc3c(c2)OCCO3)cc1S(=O)(=O)N1CCOCC1`, -6.89%; with `O=C(c1cccs1)N1CCN(C(=O)N2CCOCC2)CC1`, 5.71%.

As to `CCOC(=O)CSc1nc(C)cc2c1C(=O)OC2`, the inhibition was -5.37%. The result for `COc1ccc(F)cc1S(=O)(=O)NCC(c1ccc2c(c1)OCO2)N1CCN(C)CC1` (stereo unspecified) reads -4.58%; that for `CCCCn1c(N)c(N(CCOC)C(=O)COc2c(C)cccc2C)c(=O)[nH]c1=O`, -2.66%; that for `Nc1nnc(SCC(=O)NCC(=O)Nc2ccc(F)c(F)c2F)s1`, 1.09%.

In the case of `O=C(Nc1cccc(S(=O)(=O)N2CCOCC2)c1)C12CC3CC(CC(C3)C1)C2`, the inhibition was -1.07%. The result for `Cc1ccc(-c2csc(NCCc3nc4cc(Cl)c(Cl)cc4n3CCOCCO)n2)cc1` reads -6.99%. With `O=C(CCCOc1ccccc1)NNC(=O)c1ccc(Cl)cc1` the figure was 3.44%; with `CCN(Cc1ccccc1)C(=O)Cc1ccc(OC)c(S(=O)(=O)N2CCOCC2)c1`, -3.18%; with `CC(C)(C)OC(=O)C[C@@H]1C/C=C\C[C@@H](CC(=O)N(CCO)Cc2ccccc2)C(=O)N[C@H](Cc2ccccc2)COC1=O`, -5.13%. The result for `CNS(=O)(=O)c1cnccc1N1CCN(c2cccc(C)c2)CC1` reads 98.6% (active); that for `C=CCn1c(-c2sc(-c3ccccc3)nc2C)n[nH]c1=S`, 8.68%. Regarding `Cn1c(N)c(C(=O)COC(=O)c2cccc(S(=O)(=O)N3CCOCC3)c2)c(=O)n(C)c1=O`, the inhibition is -2.97%. Take `CCn1c(CNC(=O)c2ccc(OC)c(OC)c2)nnc1SCC(=O)Nc1ccccc1`: the inhibition is -2.46%. With `Cc1[nH]c2ccccc2c1SCC(=O)Nc1nccs1` the figure was 97.1% (active); with `Cc1ccc(S(=O)(=O)N(C)C)cc1NC(=O)COC(=O)/C=C/c1cccs1`, -0.0664%; with `CC1CC(=O)Nc2ccccc2N1S(=O)(=O)c1cccs1` (stereo unspecified), -4.3%. The result for `CC(C)(C)OC(=O)C[C@@H]1C/C=C\C[C@@H](CC(=O)NCCO)C(=O)N[C@H](Cc2c[nH]c3ccccc23)COC1=O` reads -9.99%; that for `COC(=O)c1ccc(COC(=O)CNC(=O)c2cccc(OC)c2)o1`, 0.754%; that for `Cn1c(Cn2nnc3ccccc32)nnc1SCC(=O)c1ccccc1F`, 25.7%. The result for `COc1cccc(NC(=O)CSc2nccn(-c3ccc4c(c3)OCCO4)c2=O)c1` reads 98.6% (active). In the case of `CSc1nnc(-c2ccncc2)n1CCCN1CCCC1=O`, the inhibition was 98.1% (active).

Turning to `Cc1cc2nnc(SCC(=O)N3CCN(c4ccccc4)CC3)n2c(N)n1`, the inhibition is 98% (active).

Take `COC(=O)CN1C(=S)N(c2ccccc2)C(=O)C1CC(=O)Nc1ccc(Cl)cc1` (stereo unspecified): the inhibition is 1.89%. The result for `CC(C)(C)OC(=O)N[C@H](C(=O)OC(C)(C)C)c1ccc(Br)cc1` reads -0.888%. With `COc1ccc2c(c1)C=CC1(O2)N(CCO)c2ccccc2C1(C)C` (stereo unspecified) the figure was -8.22%; with `Cc1cc(C)nc(S/C=C/C(=O)c2ccccc2)n1`, 18.2%; with `CN1CCN(S(=O)(=O)c2cccc(C(=O)Nc3sccc3C#N)c2)CC1`, 6.71%. The result for `COC(=O)c1ccc2c(=O)n(CCN3CCOCC3)c(SCC(=O)Nc3cccc(OC)c3)nc2c1` reads 99.1% (active).

For `O=C1CC(NNc2ccccc2)C(=O)N1c1cccc(Cl)c1` (stereo unspecified), the inhibition is 98% (active).

Regarding `C/C(CC(=O)Nc1ccc(Cl)cc1)=N\NC(=O)C(=O)NCCO`, the inhibition was 96.1% (active). With `O=c1[nH]c(SCc2ccccc2)nnc1-c1ccccc1` the figure was -6.49%.

For `Cc1cccc(CSc2nc3c(c(=O)n2C)SCC3)c1`, the inhibition was 99% (active). As for `O=C(/C=C/c1ccc(Cl)cc1Cl)NCc1ccco1`, the inhibition was -6.98%.

Take `O=C(COc1ccccc1)Nc1cc2c3c(c1)CC(=O)N3CCC2`: the inhibition was -6.99%. With `Cn1c(CCN2CCCC2)nc2cc(NS(=O)(=O)c3ccccc3)ccc21` the figure was -0.934%; with `CC(=O)c1c(C)[nH]c(C(=O)COC(=O)c2cccs2)c1C`, -7.6%; with `COc1ccccc1N1CCN(CC(=O)Nc2ccnn2C2CCCC2)CC1`, 21.7%. Consider `N#CCC(=O)N/N=C/c1ccc(SCC(=O)Nc2ccccc2)o1`, for which the inhibition is 93.3% (active).

`COCC(=O)Nc1ccc(Br)cc1`: the inhibition is -12.4%.

Turning to `COc1ccc(CC(=O)NC(C)CCc2ccccc2)cc1` (stereo unspecified), the inhibition was -14.5%. Consider `COc1ccc(-n2c(-c3ccc(OC)c(OC)c3)n[nH]c2=S)cc1`, for which the inhibition is 94% (active).

Take `Cc1nc(SCC(=O)c2ccccc2)c([N+](=O)[O-])[nH]1`: the inhibition is 97.8% (active). In the case of `O=C(O)CCC(=O)Nc1ccc(N2CCOCC2)cc1`, the inhibition is -4.54%.

`O=C(Nc1ccc(C(F)(F)F)cc1)c1cccc(-n2cnnn2)c1`: the inhibition is -5.63%. With `Cc1ccc(-n2ncc3c(Nc4cccc(C(=O)O)c4)ncnc32)cc1` the figure was 94% (active). With `CCC(=O)N1CCc2cc(S(=O)(=O)CCC(=O)N3CCN(c4ccccc4F)CC3)ccc21` the figure was 5.15%; with `O=C(Nc1ccc(NC(=O)c2ccccc2F)cc1)c1ccccc1F`, -9.75%. The result for `Cc1ccc(N2C(=O)CC(Sc3ncn[nH]3)C2=O)cc1` (stereo unspecified) reads 45.4%; that for `Cc1ccc(Br)c(NS(=O)(=O)c2cccc(C(=O)N3CCNC(=O)C3)c2)c1`, -0.146%.

With `Cc1ccc(-c2n[nH]c(=S)n2/N=C/c2cc3c(cc2[N+](=O)[O-])OCO3)cc1`, the inhibition was -5.58%. With `COc1cc(C(=O)NCc2nnc(SCC(=O)c3ccc(Cl)cc3)o2)cc(OC)c1OC` the figure was -31.3%; with `Cc1ccc(N2CC(C(=O)Nc3cc(Cl)ccc3-n3cncn3)CC2=O)cc1` (stereo unspecified), -10%; with `Cc1ccc(C)c(OCC(=O)NNC(=O)C2CCC2)c1`, -3.99%. With `Cc1ccc(-c2nc(CSCC(=O)NC3CCN(Cc4ccccc4)CC3)c(C)o2)cc1` the figure was 99.5% (active); with `CC(C)(C)OC(=O)CNC(=O)c1[nH]cnc1C(=O)N[C@@H](CCCCN)C(=O)OC(C)(C)C`, 2.52%; with `c1ccc(-c2nnc(SCc3nc4ccccc4[nH]3)o2)cc1`, -5.4%.

As for `CCOc1ccccc1Nc1nnc(SCC(=O)NCC2CCCO2)s1` (stereo unspecified), the inhibition was 1.03%. With `CCOC(=O)Cc1csc(NC(=O)C(C)(C)C)n1` the figure was -0.763%; with `C[C@H](NS(=O)(=O)c1ccc(Cl)cc1)C(=O)OCC(=O)N1CCOCC1`, -3.05%; with `O=C(O)c1cccc(S(=O)(=O)Nc2ccc(O)cc2Sc2nc3ccccc3s2)c1`, 98.9% (active). The result for `Cc1noc(C)c1C(=O)OC(C)C(=O)Nc1ccc2c(c1)OCO2` (stereo unspecified) reads -0.736%; that for `O=C(NCC(c1cccs1)N1CCOCC1)c1cc(Cl)ccc1[N+](=O)[O-]` (stereo unspecified), -35.8%; that for `O=C(CSc1ncnc2sccc12)N1CCN(C(=O)c2cccs2)CC1`, 3.8%. With `N#CCN(C(=O)COC(=O)C1CC2CCCC(C1)C2=O)c1ccccc1` (stereo unspecified) the figure was -1.07%; with `Cc1ccc(NC(=O)C(C)Sc2nnc(C3CC3)n2C2CC2)cc1S(=O)(=O)N1CCOCC1` (stereo unspecified), 96.1% (active). As to `O=C(NCc1ccccc1Cl)C(=O)NCC1CCCN1S(=O)(=O)c1cccs1` (stereo unspecified), the inhibition is -7.66%. The result for `Cc1csc(NC(=O)c2ccc(C)s2)n1` reads 27.4%.

As to `O=C(NCc1ccccc1)c1onc(CSc2ccncc2)c1C(=O)NCc1ccccc1`, the inhibition is -5.05%. With `CCc1nnc(NS(=O)(=O)c2ccc(NS(=O)(=O)c3ccccc3)cc2)s1` the figure was 35.6%; with `CC(C)Cn1c(CCC(=O)O)ccc1-c1cccs1`, 98.9% (active); with `CSC(=S)N/N=C/c1c[nH]c2ccccc12`, 64.4%. In the case of `Cc1cc(C)c(NC(=O)CSc2nc3ccncc3[nH]2)c(C)c1`, the inhibition is 0.095%. The result for `Cc1ccc(S(=O)(=O)N/N=C\c2cc3c(cc2[N+](=O)[O-])OCO3)cc1` reads -3.17%; that for `Cc1[nH]n(-c2cccc(Cl)c2)c(=O)c1-c1ccc(Cl)cc1`, 32.9%; that for `CS(=O)(=O)N1CCN=C1SCc1ccc(F)cc1`, 98.4% (active). Consider `C=CCSc1ccc(S(=O)(=O)N2CCN(C)CC2)cn1`, for which the inhibition was 0.831%.

As to `COc1cccc(NC(=O)Cn2c3ccc(F)cc3c3nc4n(c(=O)c32)CCS4)c1`, the inhibition is -3.06%. With `COc1ccc(C)cc1NC(=O)CSc1nc(SC)ns1` the figure was -1.75%. With `CCN(CC(=O)NCc1cccs1)C(=O)c1ccc(OC)c(S(=O)(=O)N2CCOCC2)c1` the figure was -4.54%. In the case of `COc1cnn(-c2ccc([N+](=O)[O-])cc2)c(=O)c1Cl`, the inhibition was 4%.

As for `CCc1nnc(NS(=O)(=O)c2ccc(NC(=S)NC(=O)c3cccs3)cc2)s1`, the inhibition is 63.2%. As to `Fc1cccc(Cl)c1CSc1ccc(-c2ccco2)nn1`, the inhibition is 98.3% (active). With `COc1cccc(NC(=S)NCc2ccccn2)c1` the figure was -3.74%; with `Cc1csc(NC(=O)CSc2ccc(-c3ccc(F)cc3)nn2)n1`, -12.2%.
